# Reference: PubChem BioAssay (NCATS)
# Results filed as inconclusive are left out. Entries that show only a call come without a potency. Calls of active or inactive are those of the source. The call rests on the fitted dose curve; in most records, active means well fitted curve in the direction sought with a large enough effect; inconclusive means small, poorly fitted or top-dose-only effect, or another doubt; inactive means no such curve, though single readings can be large; an effect the other way counts as inactive or inconclusive.
# Columns and labels:
# [1] = qHTS Assay for Identification of Small Molecule Antagonists for Thrombopoietin (TPO) Signaling Pathway (AID 918); details: TPO-dependent cell signaling reporter, antagonist mode; further: potency means the concentration at half of the fitted maximal effect; nearly all actives have a fitted effect of over 60% in size
# Method in brief: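 Inhibitors of TPO signaling are sought by stimulating IL-3-starved murine Ba/F3 cells (human TPO receptor, Glycoprotein IIb-driven luciferase) with TPO at its EC50 of 26 pM alongside compound. After 24 hrs at 37 C, reporter luminescence is measured.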
# [2] = target: Alpha-galactosidase (Coffea arabica) (UniProt Q42656); assay: Counterscreen for Glucocerebrosidase Inhibitors: qHTS Assay for Coffee Bean alpha-Galactosidase at pH 4.5 (AID 957); details: purified coffee bean alpha-galactosidase, fluorogenic substrate; series mostly up to 76.9 µM
# Method in brief: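 Enzyme is added first (2 nM final), then compounds titrated from 0.7 nM to 77 uM, then 80 uM 4-methylumbelliferyl alpha-D-galactopyranoside; after 20 min at room temperature a pH 10 NaOH/glycine stop precedes fluorescence reading at 365/440 nm.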
# [3] = target: Alpha-galactosidase (Coffea arabica) (UniProt Q42656); assay: Counterscreen for Glucocerebrosidase Inhibitors: qHTS Assay for Coffee Bean alpha-Galactosidase at pH 5.9 (AID 998); details: coffee bean alpha-galactosidase enzyme assay; series mostly up to 76.9 µM
# Method in brief: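 Enzyme 2 nM + cpd (0.7 nM–77 uM titration) + 4-MU-alpha-Gal 80 uM, pH 5.9 citrate/Tween-20, RT 20 min, NaOH/glycine stop pH 10, fluor 365/440. Normalized to no-enzyme and full-activity controls; Hill-fit AC50.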
# [4] = Confirmation and Secondary Assay for Modulators of Hemoglobin Beta Chain Splicing at IVS2 654 locus (AID 910); details: HeLa EGFP-654 splicing reporter, GFP fluorescence, 48 h; series mostly up to 46.1 µM;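 further: HeLa cells stably carrying EGFP split by mutant beta-globin IVS2-654 intron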
# Method in brief: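 HeLa cells stably expressing EGFP interrupted by β-globin IVS2-654 intron, seeded overnight in Opti-MEM/2% FCS, then treated 2 days at 37 °C. Restored splicing read as total peak GFP intensity per well by laser scanning cytometry (488 nm excitation, 500–520 nm emission); 500 nM antisense PNA as control.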
# [5] = Confirmation and Secondary Assay for Modulators of Hemoglobin Beta Chain Splicing at IVS2 705 locus (AID 930); details: HeLa EGFP-705 splicing reporter, GFP fluorescence, 48 h; series mostly up to 46.1 µM;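 further: HeLa cells stably expressing the EGFP-705 splicing reporter; GFP fluorescence per well restored by corrected splicing of the IVS2-705 intron in EGFP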
# Method in brief: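 First, HeLa EGFP-705 cells are seeded at 500/well in Optimem with 2% FCS and left overnight. Next, compound or DMSO is added for 2 days. Finally wells are laser-scanned and total peak GFP intensity scored.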
# Alpha-galactosidase (Coffea arabica), sequence (Q42656 whole entry, looked up): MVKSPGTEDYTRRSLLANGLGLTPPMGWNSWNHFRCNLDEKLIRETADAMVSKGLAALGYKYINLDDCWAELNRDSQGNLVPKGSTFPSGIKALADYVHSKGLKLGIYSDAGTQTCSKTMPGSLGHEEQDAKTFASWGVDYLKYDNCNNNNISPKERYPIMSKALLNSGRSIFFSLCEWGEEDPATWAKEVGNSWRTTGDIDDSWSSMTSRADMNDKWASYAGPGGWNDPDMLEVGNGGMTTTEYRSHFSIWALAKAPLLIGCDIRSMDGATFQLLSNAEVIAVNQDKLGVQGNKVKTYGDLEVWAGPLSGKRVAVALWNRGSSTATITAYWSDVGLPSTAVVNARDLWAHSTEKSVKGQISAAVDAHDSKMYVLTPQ
smiles,measurement,setting,value
CC[C@@H]1CN2CCc3cc(OC)c(OC)cc3[C@H]2C[C@@H]1C[C@@H]1NCCc2cc(OC)c(OC)cc21,Potency,[1],63.1 nM (active)
same,outcome,[2],inactive
same,outcome,[3],inactive
N[C@H](C(=O)O)[C@@H]1C[C@@H]1C(=O)O,outcome,[2],inactive
same,outcome,[3],inactive
Nc1ncnc2c1ncn2[C@@H]1O[C@@H](COP(=O)(O)OP(=O)(O)OP(=O)(O)OP(=O)(O)OC[C@@H]2O[C@@H](n3cnc4c(N)ncnc43)[C@@H](O)[C@H]2O)[C@H](O)[C@@H]1O,outcome,[2],inactive
same,outcome,[3],inactive
C=C(C)C1Cc2c(ccc3c2OC2COc4cc(OC)c(OC)cc4C2C3=O)O1 (stereo unspecified),Potency,[4],inactive
same,outcome,[5],inactive
CC(N)=NCCC[C@H](N)C(=O)O,outcome,[2],inactive
same,outcome,[3],inactive
C[C@@H]1COc2c(N3CCN(C)CC3)c(F)cc3c(=O)c(C(=O)O)cn1c23,outcome,[2],inactive
same,outcome,[3],inactive
CCOC(=O)C1=C(C)NC(C)=C(C(=O)OC)[C@H]1c1cccc([N+](=O)[O-])c1,outcome,[2],inactive
same,outcome,[3],inactive
Cc1cccc(/C=C\c2ccccc2)n1,outcome,[2],inactive
same,outcome,[3],inactive
O=C1N=C(O)CN1/N=C\c1ccc(-c2ccc([N+](=O)[O-])cc2)o1,outcome,[2],inactive
same,outcome,[3],inactive
NC[C@](O)(CS(=O)(=O)O)c1ccc(Cl)cc1,outcome,[2],inactive
same,outcome,[3],inactive
CC(C)COC[C@H](CN(Cc1ccccc1)c1ccccc1)N1CCCC1,outcome,[2],inactive
same,outcome,[3],inactive
C[C@@](N)(Cc1ccc(O)cc1)C(=O)O,outcome,[2],inactive
same,outcome,[3],inactive
C#CCN1C(C)=C(C(=O)OC)[C@@H](c2cccc([N+](=O)[O-])c2)C(C(=O)OCC)=C1C,outcome,[2],inactive
same,outcome,[3],inactive
C=CCc1ccccc1OC[C@H](O)CNC(C)C,outcome,[2],inactive
same,outcome,[3],inactive
CCCN(CCc1ccccc1)[C@H]1CCc2c(O)cccc2C1,outcome,[2],inactive
same,outcome,[3],inactive
N=C1Sc2ccccc2C2=NCCCN12,outcome,[2],inactive
same,outcome,[3],inactive
N[C@@H]1C=CC=C(C(=O)O)C1,outcome,[2],inactive
same,outcome,[3],inactive
O=C(O)CNC(=O)[C@@H](CS)Cc1ccccc1,outcome,[2],inactive
same,outcome,[3],inactive
Cc1nnc(SCC2=C(C(=O)O)N3C(=O)[C@@H](NC(=O)Cn4cnnn4)[C@@H]3SC2)s1,outcome,[2],inactive
same,outcome,[3],inactive
CN1CCc2cc(Cl)c(O)cc2[C@H](c2ccccc2)C1,outcome,[2],inactive
same,outcome,[3],inactive
COC(=O)[C@H](N)Cc1ccc(Cl)cc1,outcome,[2],inactive
same,outcome,[3],inactive
COc1cccc(OC)c1OCCNC[C@@H]1CSc2ccccc2O1,outcome,[2],inactive
same,outcome,[3],inactive
CC(=O)O[C@@H](C)C[N+](C)(C)C,outcome,[2],inactive
same,outcome,[3],inactive
C=CCN1CCc2c(cc(O)c(O)c2Br)[C@H](c2ccccc2)C1,outcome,[2],inactive
same,outcome,[3],inactive
CN1CCc2c(cc(O)c(O)c2Cl)[C@H](c2cccc(Cl)c2)C1,outcome,[2],inactive
same,outcome,[3],inactive
CCCC[C@]1(C2CCCC2)Cc2cc(OCC(=O)O)c(Cl)c(Cl)c2C1=O,outcome,[2],inactive
same,outcome,[3],inactive
CC(C)CN(C)c1nc(N)c(C(=O)N=C(N)N)nc1Cl,outcome,[2],inactive
same,outcome,[3],inactive
Nc1nc(SCc2ccc([N+](=O)[O-])cc2)c2ncn([C@@H]3O[C@@H](CO)[C@@H](O)[C@H]3O)c2n1,outcome,[2],inactive
same,outcome,[3],inactive
N[C@@H]1CCN(O)C1=O,outcome,[2],inactive
same,outcome,[3],inactive
CSc1ccc2c(c1)N(CC[C@H]1CCCCN1C)c1ccccc1S2,outcome,[2],inactive
same,outcome,[3],inactive
COc1cc2c(cc1OC)[C@H](c1ccccc1)CN(C)CC2,outcome,[2],inactive
same,outcome,[3],inactive
Nc1nc2c(nc(Br)n2[C@@H]2O[C@H]3COP(=O)(O)O[C@@H]3[C@H]2O)c(=O)[nH]1,outcome,[2],inactive
same,outcome,[3],inactive
Nc1ncnc2c1ncn2[C@@H]1O[C@@H](C(=O)NC2CC2)[C@H](O)[C@@H]1O,outcome,[2],inactive
same,outcome,[3],inactive
C=CCN1CCc2c(cc(O)c(O)c2Cl)[C@H](c2ccccc2)C1,outcome,[2],inactive
same,outcome,[3],inactive
CC(C)[C@@H]1NC(=O)[C@H](CCCCN)NC(=O)[C@H](Cc2c[nH]c3ccccc23)NC(=O)[C@H](Cc2ccc(O)cc2)NC(=O)[C@H](C)N(C)C(=O)[C@H](Cc2ccccc2)NC1=O,outcome,[2],inactive
same,outcome,[3],inactive
CCCCCCCCCCCCCCC/C=C\[C@H](O)[C@@H](NC(=O)CCCCCCCCCCCCC)OC (tested in a mixture with another compound),outcome,[2],inactive
same,outcome,[3],inactive
CCCCCN(CCCCC)C(=O)[C@H](CCC(=O)O)NC(=O)c1ccc(Cl)c(Cl)c1,outcome,[2],inactive
same,outcome,[3],inactive
C[C@@H](COc1ccc(/C=C\c2ccccc2)cc1)[N+](C)(C)C,outcome,[2],inactive
same,outcome,[3],inactive
COCCc1ccc(OC[C@H](O)CNC(C)C)cc1,outcome,[2],inactive
same,outcome,[3],inactive
COc1cc([C@H](O)CO)ccc1O,outcome,[2],inactive
same,outcome,[3],inactive
COc1cc([C@H](O)C(=O)O)ccc1O,outcome,[2],inactive
same,outcome,[3],inactive
C[C@@](N)(Cc1ccc(O)c(O)c1)C(=O)O,outcome,[2],inactive
same,outcome,[3],inactive
CN1Cc2c(N)cccc2[C@H](c2ccccc2)C1,outcome,[2],inactive
same,outcome,[3],inactive
CCCCCCCCCCCCCCCCCC(=O)NC[C@@H](COP(=O)([O-])OCC[N+](C)(C)C)OCC,outcome,[2],inactive
same,outcome,[3],inactive
CC(=O)OCC1=C(C(=O)O)N2C(=O)[C@@H](NC(=O)Cc3cccs3)[C@@H]2SC1,outcome,[2],inactive
same,outcome,[3],inactive
NC(=NCc1ccc(Cl)c(Cl)c1)NC(=O)c1nc(Cl)c(N)nc1N,outcome,[2],inactive
same,outcome,[3],inactive
CN(C)CC[C@@H](c1ccccc1)c1ccccn1,outcome,[2],inactive
same,outcome,[3],inactive
CN1CCc2cccc3c2[C@@H]1Cc1ccc(O)c(O)c1-3,outcome,[2],inactive
same,outcome,[3],inactive
C[C@@H](C(=O)O)c1ccc(C[C@@H]2CCCC2=O)cc1,outcome,[2],inactive
same,outcome,[3],inactive
COc1cc2c(cc1O)CC[C@@H]1[C@@H]2CC[C@@]2(C)[C@H](O)CC[C@H]12,outcome,[2],inactive
same,outcome,[3],inactive
CC(C)(C)[C@@]1(O)CCN2C[C@@H]3c4ccccc4CCc4cccc(c43)[C@@H]2C1,outcome,[2],inactive
same,outcome,[3],inactive
CCN1CCC[C@@H]1CNC(=O)c1cc(S(N)(=O)=O)ccc1OC,outcome,[2],inactive
same,outcome,[3],inactive
Cc1cccc(C)c1OC[C@H](C)N,outcome,[2],inactive
same,outcome,[3],inactive
C[C@@H](CN1CCC(Cc2ccccc2)CC1)[C@H](O)c1ccc(O)cc1,outcome,[2],inactive
same,outcome,[3],inactive
Cn1c(=O)c2c(nc(/C=C\c3cccc(Cl)c3)n2C)n(C)c1=O,outcome,[2],inactive
same,outcome,[3],inactive
CN[C@@H](CC(C)C)C(=O)N[C@@H]1C(=O)N[C@H](CC(N)=O)C(=O)N[C@H]2C(=O)N[C@H]3C(=O)N[C@H](C(=O)N[C@H](C(=O)O)c4cc(O)cc(O)c4-c4cc3ccc4O)[C@H](O)c3ccc(c(Cl)c3)Oc3cc2cc(c3O[C@@H]2O[C@@H](CO)[C@@H](O)[C@@H](O)[C@H]2O[C@H]2C[C@](C)(N)[C@H](O)[C@H](C)O2)Oc2ccc(cc2Cl)[C@@H]1O,outcome,[2],inactive
same,outcome,[3],inactive
Cc1cccc([C@@H]2CN(C)CCc3c2cc(O)c(O)c3Cl)c1,outcome,[2],inactive
same,outcome,[3],inactive
Oc1ccc([C@@H]2CNCCc3c2cc(O)c(O)c3Cl)cc1,outcome,[2],inactive
same,outcome,[3],inactive
CNCC[C@H](Oc1ccccc1C)c1ccccc1,outcome,[2],inactive
same,outcome,[3],inactive
N[C@@H](CO)C(=O)O,outcome,[2],inactive
same,outcome,[3],inactive
